Data on 99 compounds can be found in PubChem BioAssay AID588590 (National Center for Advancing Translational Sciences (NCATS), 2011).

Among all 390,000 compounds or so, about 4,000 (1%) were called active. Roughly 7% stayed inconclusive and do not appear here. Calls come from the whole dose curve; as a rule, active = well fitted inhibition curve with a large enough effect; inconclusive = small, poorly fitted or top-dose-only effect, or another doubt; inactive = no such curve, though single readings can be large or run the other way. Shown is part of a subset that was picked to be rich in actives. Where a call stands in place of a potency, no number is given.
Potency is the fitted concentration of half-maximal effect.

DNA polymerase iota (Homo sapiens), sequence (Q9UNA4 whole entry, looked up): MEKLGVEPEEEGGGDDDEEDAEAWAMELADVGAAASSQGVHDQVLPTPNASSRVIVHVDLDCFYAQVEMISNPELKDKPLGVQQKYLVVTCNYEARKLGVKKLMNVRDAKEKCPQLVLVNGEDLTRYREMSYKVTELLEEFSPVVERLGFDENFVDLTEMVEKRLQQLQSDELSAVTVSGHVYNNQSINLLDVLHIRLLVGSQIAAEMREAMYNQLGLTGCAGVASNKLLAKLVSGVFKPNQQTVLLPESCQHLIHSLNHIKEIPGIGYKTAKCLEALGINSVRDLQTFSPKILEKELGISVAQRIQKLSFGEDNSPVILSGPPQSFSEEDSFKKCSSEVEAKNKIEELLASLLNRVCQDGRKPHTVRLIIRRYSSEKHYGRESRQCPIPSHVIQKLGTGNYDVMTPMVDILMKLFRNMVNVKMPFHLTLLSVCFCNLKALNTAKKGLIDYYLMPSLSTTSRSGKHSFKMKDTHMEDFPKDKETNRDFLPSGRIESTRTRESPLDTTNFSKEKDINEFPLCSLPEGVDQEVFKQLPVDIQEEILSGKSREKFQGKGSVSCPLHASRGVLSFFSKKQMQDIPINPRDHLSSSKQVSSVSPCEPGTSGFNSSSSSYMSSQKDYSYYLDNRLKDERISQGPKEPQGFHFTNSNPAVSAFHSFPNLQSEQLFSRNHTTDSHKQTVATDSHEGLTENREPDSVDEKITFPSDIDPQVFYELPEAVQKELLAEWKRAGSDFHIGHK

The experiment addresses DNA polymerase iota (Homo sapiens) (UniProt Q9UNA4). The experiment is described as follows: qHTS for Inhibitors of Polymerase Iota. The conditions noted are these: Pol iota fluorescent replication assay, 10 min; series mostly up to 115 µM. The method, boiled down:
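Fluorescent replication assay read twice, at 0 min and 10 min after adding 50 nM (final) substrate. Enzyme (10 nM) and compounds were first incubated 15 min at room temperature; enzyme-free buffer wells were negative controls.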
Take `CCOc1ccccc1N(CC)C(=O)Nc1cn(C)c(=O)c2ccccc12`: the Potency result was “inactive”.

Regarding `Cc1ccc(CSc2nc3ccsc3c(=O)n2CCC(C)C)cc1`, the Potency result is “inactive”.

As for `Cc1ccc(Cl)cc1N1CCN(C(=O)C2CCC(CNS(=O)(=O)c3cccs3)CC2)CC1` (centres undefined), the Potency entry is “inactive”.

With `Cc1c(NC(=O)Nc2ccc(F)c(Cl)c2)c(=O)n(-c2ccccc2)n1C`, the Potency result is “inactive”.

`CN(C)C(CNC(=O)c1ccc(OCc2cn3ccccc3n2)cc1)c1ccco1` (centres undefined): the Potency was 22.4 µM (active).

On to `CCc1ccc(NC(=O)c2sc3nc4c(cc3c2N)CN(CC)CC4)cc1`, for which the Potency result was “inactive”.

For `COc1cc(/C=C2/SC(=S)N(Cc3ccccc3)C2=O)cc(OC)c1O`, the Potency was 44.7 µM (active).

For the compound `COc1ccc(CNC(=O)CC2Oc3ccc(C)cc3NC2=O)cc1` (centres undefined), the Potency result is “inactive”.

`CC(C)CCNC(=O)c1ccc2c(Cl)c3c(nc2c1)CCC3`: the Potency result is “inactive”.

Turning to `CN(C)c1ccc(C=Nc2ccc(/C=C/c3ccnc4ccccc34)cc2)cc1`, the Potency entry is “inactive”.

`CC(=O)Nc1ccc(NC(=O)C2CCCN(S(=O)(=O)c3ccc4c(c3)CCCC(=O)N4)C2)cc1` (centres undefined): the Potency result is “inactive”.

On to `CCN(CC)c1cc(NC2CCCCC2)c2c3c(onc13)-c1ccccc1C2=O`, for which the Potency entry is “inactive”.

As for `CC(=O)Nc1ccc(S(=O)(=O)Nc2ccc(-c3ccc4nnc(C)n4n3)cc2)cc1`, the Potency result is “inactive”.

Turning to `OC(CBr)CN1CCCCC1` (centres undefined), the Potency entry is “inactive”.

On to `CC1=C(C(=O)OCc2ccc(C)cc2)C(c2ccccc2Cl)CC(=O)N1` (centres undefined), for which the Potency result is “inactive”.

Consider `COc1ccc2c(c1)c(=O)c(S(=O)(=O)c1ccc(F)cc1)cn2CC(=O)Nc1ccc(C)cc1C`, for which the Potency entry was “inactive”.

For the compound `CCOc1ccc(CNCCSc2nnnn2C)cc1`, the Potency entry was “inactive”.

Turning to `O=c1nc2s/c(=C\c3ccco3)c(=O)n2nc1Cc1ccccc1`, the Potency is 7.94 µM (active).

Consider `Cc1cc(C(=O)Nc2ccc(C)c(S(=O)(=O)N3CCOCC3)c2)c2ccccc2n1`, for which the Potency entry was “inactive”.

On to `COc1ccc(OC)c(NC(=O)/C=C/c2ccc(C)o2)c1`, for which the Potency entry was “inactive”.

As for `COc1ccc(-c2[nH]c3c(c2-c2c(-n4cccc4)n(C)c(=O)n(C)c2=O)c(=O)n(C)c(=O)n3C)cc1`, the Potency entry was “inactive”.

`O=C1Nc2ccc([N+](=O)[O-])cc2C1=Nc1cccc(CO)c1`: the Potency is 7.94 µM (active).

As for `CCOc1ccccc1NC(=O)Cc1cccs1`, the Potency was 44.7 µM (active).

For the compound `CCc1cc(=O)oc2c(C)c(OCC(=O)NCCN3CCOCC3)ccc12`, the Potency is 79.4 µM (active).

For `O=C(COC(=O)c1cnc(Cl)c(Cl)c1)NCc1ccco1`, the Potency was 17.8 µM (active).

For the compound `O=C(Cc1ccccc1)Nc1cccc(C(=O)N/N=C/c2ccco2)c1`, the Potency result is “inactive”.

As for `Cc1ccc(Cn2c(CCCNC(=O)C3CCCCC3)nc3ccccc32)cc1`, the Potency entry is “inactive”.

For the compound `CC1CCN(c2ccc([N+](=O)[O-])cc2C(N)=O)CC1`, the Potency result is “inactive”.

Take `O=C(NC1CC(=O)N(c2ccc(Cl)cc2)C1)C1CCCC1` (centres undefined): the Potency result was “inactive”.

On to `Cc1ccc(Cn2cnc3c(cnn3C(C)(C)C)c2=O)c(F)c1`, for which the Potency entry was “inactive”.

In the case of `CCCCC(CCCC)c1ccc(C=Nc2ccc(/C=C/c3ccnc4ccccc34)cc2)cc1`, the Potency entry was “inactive”.

For `Cc1cc[n+](C2CCCCC2)cc1`, the Potency result was “inactive”.

Regarding `CCC(=O)Nc1ccc(C(=O)NNC(=O)c2ccc(Cl)cc2)cc1`, the Potency result is “inactive”.

As to `COc1ccc(N=C2SC(C(=O)Nc3ccc(F)cc3)CC(=O)N2C)cc1` (centres undefined), the Potency result was “inactive”.

Turning to `Cc1cc(/C=N/Nc2ccc([N+](=O)[O-])cn2)c(C)n1-c1cccc(C(=O)O)c1`, the Potency was 28.2 µM (active).

With `COC(=O)c1ccc(COc2ccc(/C=C/C(=O)c3ccc(OC)c(CSCC(=O)O)c3)cc2OC)cc1`, the Potency is 20 µM (active).

`CCOC(=O)c1c(S(=O)(=O)N2CCCC(C(=O)NCc3ccc(F)cc3)C2)c(C)n(CC)c1C` (centres undefined): the Potency entry was “inactive”.

On to `Clc1ccccc1CSc1nnc(-c2ccco2)c(-c2ccco2)n1`, for which the Potency was 14.1 µM (active).

In the case of `COc1ccc(N2CCN(C(=O)CNC(=O)c3ccc(C(C)(C)C)cc3)CC2)cc1`, the Potency result is “inactive”.

For the compound `CCOc1ccccc1CNC(=O)c1ccc(-n2c(C)cc3c2CCC(C)C3)cc1` (centres undefined), the Potency entry was “inactive”.

With `Cc1ccc(C(=O)CC2(O)C(=O)N(CCc3ccccc3)c3ccc(Br)cc32)cc1` (centres undefined), the Potency entry was “inactive”.

As to `CCN1CCN(CCCNC(=O)c2cnn(-c3ccc(C)cc3C)c2C2CCN(C(=O)OC(C)(C)C)CC2)CC1`, the Potency entry is “inactive”.

As for `Cc1c(CC(=O)N2CCN(C(=O)C3COc4ccccc4O3)CC2)c(=O)oc2c(O)c(O)ccc12` (centres undefined), the Potency was 3.16 µM (active).

Take `COc1ccc(CN(C)C(=O)c2cc(-c3ccc(C)cc3C)nc3ccccc23)c(OC)c1OC`: the Potency result is “inactive”.

In the case of `O=[N+]([O-])c1cc(-c2nc(-c3ccccc3)no2)ccc1NCc1ccco1`, the Potency result is “inactive”.

As for `CSc1n[nH]c(-c2ccco2)n1`, the Potency entry was “inactive”.

Take `COc1ccc(-c2cc(C(F)(F)F)n3nc(-c4ccccc4)cc3n2)cc1OC`: the Potency entry is “inactive”.

For the compound `COc1cccc(CNC(=O)c2nnn(CC(=O)Nc3cc(Cl)ccc3C)c2N)c1`, the Potency is 50.1 µM (active).

On to `O=C(O)CSCC(=O)Nc1ccc(C(F)(F)F)cc1`, for which the Potency result was “inactive”.

`Cc1ccc(S(=O)(=O)CCC(=O)OCC(=O)N(C)C2CCS(=O)(=O)C2)cc1` (centres undefined): the Potency entry was “inactive”.

`CCC(C)N(c1ccc(/C=C/c2ccnc3ccccc23)cc1)C(C)CC` (centres undefined): the Potency entry was “inactive”.

Regarding `Cc1ccc(Cn2c(=O)n(Cc3nc(-c4ccccc4)no3)c(=O)c3cc4c(cc32)OCO4)cc1`, the Potency entry is “inactive”.

For `O=C(COc1ccccc1F)OCc1cc(=O)n2nc(C3CCCCC3)sc2n1`, the Potency entry is “inactive”.

Regarding `COc1ccc(CCN2C(=O)c3oc4cc(C)cc(C)c4c(=O)c3C2c2ccccc2F)cc1OC` (centres undefined), the Potency result is “inactive”.

`Cc1ccsc1C(=O)OCC(=O)NCCc1ccccc1`: the Potency entry is “inactive”.

In the case of `Cc1ccc2nc(COc3ccccc3NC(=O)Nc3ccc(F)c(Cl)c3)cc(=O)n2c1`, the Potency result is “inactive”.

Consider `Cc1cc(NC(=O)CSc2ncc(C(=O)Nc3ccc(Cl)cc3)c(=O)n2C)no1`, for which the Potency result is “inactive”.

Take `CCOC(=O)N1CCC(N2Cc3cccc(C(=O)Nc4c(C)cccc4CC)c3C2=O)CC1`: the Potency entry was “inactive”.

Consider `Cc1nn(-c2nc(-c3ccccc3)cc(C(F)(F)F)n2)c(C)c1Cl`, for which the Potency result was “inactive”.

With `Cc1cc(/C=N/NC(=O)CC2(C)OCCO2)c(C)n1-c1ccc(Cl)c(Cl)c1`, the Potency entry was “inactive”.

`NC(=O)Nc1ccc(/C=C/c2ccnc3ccccc23)cc1`: the Potency result is “inactive”.

In the case of `CCCc1cc(=O)oc2c(C)c(OCC(=O)NCc3ccccn3)ccc12`, the Potency entry was “inactive”.

For `COc1ccc(C2(Nc3cccc(F)c3)C(=O)c3ccccc3C2=O)cc1`, the Potency entry was “inactive”.

Consider `Cc1cc(C)cc(NS(=O)(=O)c2cc3c(cc2C)NC(=O)CO3)c1`, for which the Potency result is “inactive”.

Turning to `Cc1ccc(NC(=O)Cn2c(=O)n(-c3ccccc3)c(=O)c3c4c(sc32)CCCC4)cc1`, the Potency entry was “inactive”.

As to `CCC(C)(C)NC(=O)c1cc([N+](=O)[O-])ccc1N1CCCCC1`, the Potency entry is “inactive”.

`O=[N+]([O-])c1ccc(N(CCO)Cc2ccccc2)c([N+](=O)[O-])c1`: the Potency result is “inactive”.

Regarding `c1ccc(-n2nnnc2N2CCOCC2)cc1`, the Potency entry was “inactive”.

Consider `O=C(COc1ccc(/C=N/NC(=O)c2ccc(O)cc2)cc1)Nc1ccc([N+](=O)[O-])cc1`, for which the Potency was 3.98 µM (active).

For `COC(=O)c1ccccc1NC(=O)Cn1c(=O)cc(C)c2c(C)nn(-c3cccc(Cl)c3C)c21`, the Potency entry is “inactive”.

As to `COc1cc(CCC(=O)OCC(=O)Nc2cccc(S(N)(=O)=O)c2)cc(OC)c1OC`, the Potency entry is “inactive”.

Consider `Cc1ccc(N2C(=O)S/C(=C/c3cn(C)c4ccccc34)C2=O)cc1`, for which the Potency result is “inactive”.

In the case of `CCc1ccccc1NC(=O)Cn1c(=O)n(-c2cccc(C)c2)c(=O)c2c1c1cc(OC)ccc1n2C`, the Potency result was “inactive”.

`COc1ccc(C2Nc3ccc(NC(=O)COC(C)=O)cc3C(=O)N2Cc2ccccc2)cc1COc1ccc(NC(C)=O)cc1` (centres undefined): the Potency result was “inactive”.

For `CC(C)c1ccc2c(c1)c(SC(C)(C)C)c(CC(C)(C)C(=O)O)n2Cc1ccc(Cl)cc1`, the Potency was 28.2 µM (active).

Consider `Cc1cc(/C=C2/SC(=O)N(CC(=O)OC(C)C)C2=O)c(C)n1C`, for which the Potency entry was “inactive”.

Turning to `Cc1ccc2onc(CC(=O)N3CCN(c4ccc(Cl)cc4)CC3)c2c1`, the Potency result is “inactive”.

As for `Cc1ccc2nc(COc3cccc(NC(=O)Nc4ccc(C)c(Cl)c4)c3)cc(=O)n2c1`, the Potency result is “inactive”.

Consider `Cc1ccc(NC(=O)CN2c3ccccc3S(=O)(=O)c3ccccc32)cc1F`, for which the Potency result was “inactive”.

`O=C1C[C@H]2C=CCc3cccc(c32)CN1Cc1ccccc1`: the Potency entry was “inactive”.

For the compound `CN(C)CCNC(=O)c1ccc(Cl)c2cc3ccccc3nc12`, the Potency was 89.1 µM (active).

On to `CC(=O)N1CCCc2cc(S(=O)(=O)N3CCC(C(=O)NCc4ccc(F)cc4)CC3)ccc21`, for which the Potency entry is “inactive”.

In the case of `CN(C)S(=O)(=O)c1cccc(-c2nn(-c3ccccc3)cc2/C=C2\SC(=S)N(CC(=O)O)C2=O)c1`, the Potency was 31.6 µM (active).

For the compound `COc1cc(CNCCSc2nnnn2C)ccc1OCc1c(F)cccc1Cl`, the Potency result is “inactive”.

Regarding `COc1cc(/C=C/C(=O)OCC(=O)NC(=O)NCc2ccccc2)ccc1OCC#N`, the Potency result is “inactive”.

Consider `COc1ccc(NC(=O)CSc2nc(NS(=O)(=O)c3ccc(C)cc3)cc(=O)[nH]2)cc1`, for which the Potency entry was “inactive”.

Consider `O=C1COc2c1ccc(O)c2O`, for which the Potency is 17.8 µM (active).

Take `CC(C)n1cnc2c(NCc3ccccc3)cc(OCC3CCN(C)CC3)cc21`: the Potency is 3.16 µM (active).

Consider `COc1ccc2[nH]c3c(C)c4cc[n+](C)cc4c(C)c3c2c1`, for which the Potency is 12.6 µM (active).

As to `CCOc1ccc(Nc2c(S(=O)(=O)c3ccccc3)cnc3ccccc23)cc1`, the Potency entry was “inactive”.

Take `COC(=O)c1ccc(C(NC(=O)OCc2ccccc2)/C(C)=C/[C@@H](C)C(=O)NCc2ccc(OC)c(OC)c2)cc1` (some centres undefined): the Potency result is “inactive”.

On to `CCN(CC)C(=O)CSc1nc2ccsc2c(=O)n1Cc1ccccc1Cl`, for which the Potency entry is “inactive”.

For the compound `O=C(Nc1ccccc1Cl)/C(Cl)=C(\Cl)S(=O)c1ccccc1` (centres undefined), the Potency is 12.6 µM (active).

In the case of `Cc1ccc(C)c(Nc2nnc(-c3ccc(C)c(S(=O)(=O)N4CCCCC4)c3)c3ccccc23)c1`, the Potency is 89.1 µM (active).

Take `COc1cc(C)ccc1OCCSc1nc2ccc(NC(=O)c3ccc(C)cc3)cc2s1`: the Potency entry is “inactive”.

Turning to `CCOc1ccc(CNC(=O)C2CCN(c3nnc(-n4cccc4CNc4ccc(C)cc4)s3)CC2)cc1OC`, the Potency entry is “inactive”.

`COc1cccc(C(=O)NC2=NC(c3ccc(N(C)C)cc3)CC(=O)N2)c1` (centres undefined): the Potency result was “inactive”.

`Cn1c(=O)oc2cc(S(=O)(=O)CCC(=O)NCCc3ccc(Cl)cc3)ccc21`: the Potency result was “inactive”.

As for `N#Cc1ccc[n+](CC(=O)c2ccc(O)c(O)c2)c1`, the Potency is 0.891 µM (active).
